From PubChem BioAssay
VDR inhibitor: Inhibitors of the vitamin D receptor (VDR): qHTS. Potency, µM, for inactives: max response, negative = inhibition, most hits filed as inhibitors. VDR-SRC2-3 peptide fluorescence polarization, 2 h. 0.93% of 400,000 active; further: on the % scale 0 is the no-effect control and ±100 the full control effect
Target sequence (P11473 whole entry, looked up): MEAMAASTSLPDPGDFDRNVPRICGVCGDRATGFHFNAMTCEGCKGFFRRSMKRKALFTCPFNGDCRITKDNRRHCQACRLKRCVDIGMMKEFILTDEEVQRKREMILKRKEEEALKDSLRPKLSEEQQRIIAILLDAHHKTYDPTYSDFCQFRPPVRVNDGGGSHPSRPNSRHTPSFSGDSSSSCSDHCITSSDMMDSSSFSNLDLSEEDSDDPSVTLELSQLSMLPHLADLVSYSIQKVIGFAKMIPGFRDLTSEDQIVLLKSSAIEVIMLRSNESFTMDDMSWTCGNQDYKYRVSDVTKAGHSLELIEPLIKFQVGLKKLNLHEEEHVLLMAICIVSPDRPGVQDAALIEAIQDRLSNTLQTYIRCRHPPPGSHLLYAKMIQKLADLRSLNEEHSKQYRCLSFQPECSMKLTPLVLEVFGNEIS
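Fluorescence polarization assay of small-molecule disruption of VDR binding to coregulator peptide SRC2-3. Compounds and controls pin-transferred, then read after 2 h incubation at ambient room temperature.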
JMJD2A Tudor: qHTS Assay for Inhibitors of JMJD2A-Tudor Domain; Lysine-specific demethylase 4A (Homo sapiens), O75164; Potency, µM (top dose mostly 114 µM), without a hit: at the highest dose activity change, negative = inhibition, hits mostly inhibitors; AlphaScreen JMJD2A-Tudor / H3K4me3 peptide binding; 4.4% of 390,000 active; further: on the % scale 0 is the no-effect control and ±100 the full control effect; nearly all actives have a fitted effect of over 50% in size
BAZ2B inh: qHTS Assay for Inhibitors of BAZ2B | Bromodomain adjacent to zinc finger domain protein 2B (Homo sapiens), Q9UIF8 | AlphaScreen BAZ2B-H3K14Ac peptide displacement | Potency, µM (titrated, usually from 114 µM), for the others: at the top dose activity change, negative = inhibition, actives largely listed as inhibitors | 4.4% of 360,000 active; further: on the % scale 0 is the no-effect control and ±100 the full control effect; nearly all actives have a fitted effect of over 60% in size
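Protein-peptide AlphaScreen: BAZ2B 50 nM, b-H3K14Ac 50 nM, 1x PBS pH 7.4 + 0.01% Tween-20. Preincubation 30 min RT; cpd 30 min RT (top 110 uM); beads 20 min RT, light-protected.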
HP1b binding inh: HTS for Inhibitors of HP1-beta Chromodomain Interactions with Methylated Histone Tails | Chromobox protein homolog 1 (Homo sapiens), P83916 | AlphaScreen HP1-beta / biotin-H3K9me3 peptide binding | Potency, µM (titrated, usually from 114 µM), without a hit: at the highest dose activity change, negative = inhibition, usual class: inhibitors | 0.56% of 390,000 active; further: nearly all actives have a fitted effect of over 70% in size
Target sequence (P83916 whole entry, looked up): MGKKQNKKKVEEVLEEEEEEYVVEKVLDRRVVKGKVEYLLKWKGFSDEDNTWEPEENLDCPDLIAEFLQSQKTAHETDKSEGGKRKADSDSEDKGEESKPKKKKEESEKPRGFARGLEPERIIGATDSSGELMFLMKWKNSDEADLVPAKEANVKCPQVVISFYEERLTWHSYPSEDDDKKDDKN
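HP1-beta protein (50 nM final) preincubated 30 min at room temperature with biotinylated H3(1-18)K9me3 peptide (50 nM) in PBS pH 7.4, 0.01% Tween-20, then compound added for 30 min. AlphaScreen streptavidin donor/nickel chelate acceptor beads (10 ug/mL final), 30 min dark, luminescence read.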
PLK1 PBD block: qHTS for Inhibitors of PLK1-PDB (polo-like kinase 1 - polo-box domain): Primary Screen; Serine/threonine-protein kinase PLK1 (Homo sapiens), P53350; AID 720504, 2013; Plk1 PBD binding of FITC phosphopeptide, fluorescence polarization; Potency, µM, for inactives: max response, negative = inhibition, hits mostly inhibitors; 2.8% of 360,000 active; further: series mostly up to about 57 µM; on the % scale 0 is the no-effect control and ±100 the full control effect; nearly all actives have a fitted effect of over 65% in size
L3MBTL1 inh: qHTS Assay for the Inhibitors of L3MBTL1; 0.66% of 230,000 active; Potency, µM (doses to about 57.1 µM), for the others: at the highest dose activity, negative = inhibition, actives largely listed as inhibitors; AlphaScreen L3MBTL1–H3K9me1 peptide binding; further: on the % scale 0 is the no-effect control and ±100 the full control effect; nearly all actives have a fitted effect of over 60% in size
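AlphaScreen assay: L3MBTL1 (50 nM final) was preincubated 30 min at room temperature with biotinylated H3(1-15)K9me1 peptide (75 nM final), then 30 min with library compounds; streptavidin donor and nickel chelate acceptor beads (10 ug/mL final) added, 30 min dark.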
The depositor's hits bear a star; ? = inconclusive; nt = no result shown; [ ] = another dose, or the depositor's remark. The list is not random: actives were taken first. Their share in the collection is about 6.9%. The call rests on the fitted dose curve; in most records, active means well fitted curve in the direction sought with a large enough effect; inconclusive means small, poorly fitted or top-dose-only effect, or another doubt; inactive means no such curve, though single readings can be large; an effect the other way counts as inactive or inconclusive. Potency means the concentration at half of the fitted maximal effect.

SMILES | VDR inhibitor | JMJD2A Tudor | BAZ2B inh | HP1b binding inh | PLK1 PBD block | L3MBTL1 inh
CC1=NOC(=O)/C1=C\c1ccc(-c2cccc(Cl)c2)o1 | ? | ? | ? | -0.1% | 0.532µM* | -6.8%
[O-]C(=C(C(=S)Nc1cccc2ccccc12)[n+]1cccc(CO)c1)c1ccc(Cl)s1 | -12.8% | -48.6% | nt | -38.0% | -15.5% | nt
COc1c(C)cc(S(=O)(=O)NCCc2c(C)[nH]c3ccccc23)c(C)c1C | 7.5% | ? | 39.8µM* | -19.5% | nt | nt
COCC1CCN(Cc2c(C(=O)N3CCOCC3)nc3c(C)cccn23)C1 (stereo not drawn) | nt | nt | nt | nt | 0.7% | nt
Cc1ccc([N+](=O)[O-])cc1S(=O)(=O)n1ccnc1C | ? | -30.8%[11.4 µM] | ? | -2.1% | 4.23µM* | -22.4%
CCCCN(C(=O)C1CC(=O)N(c2ccc3c(c2)OCCO3)C1)c1c(N)n(CC(C)C)c(=O)[nH]c1=O (stereo not drawn) | 9.4% | -10.9% | 8.3% | 3.9% | -7.3% | 8.0%
CN(C)CCCNc1nc(-c2ccccc2)c2c(c1C#N)CC(C)(C)OC2 | -12.0% | -5.9%[11.4 µM] | 2.3% | 11.5% | 23.8µM* | -22.7%
Cc1cccc(-c2noc(-c3ccc(NC4CCCC4)c([N+](=O)[O-])c3)n2)c1 | 26.1% | -9.6% | -27.1% | 42.2% | nt | nt
Fc1ccccc1/C=N/n1c(C2CCCCC2)n[nH]c1=S | -14.0% | 39.8µM* | 2.0% | -13.4% | ? | nt
COc1ccc(CNc2cc(-c3ccoc3)ncn2)c(OC)c1 | 11.2µM* | nt | nt | nt | nt | nt
COC(=O)c1ccccc1CSc1nsc(C)c1C#N | -24.5% | 83.6% | 87.3% | 47.9% | 13.4µM* | nt
CNc1nc(C)c([N+](=O)[O-])c(Nc2ccc(OC)cc2)n1 | ? | ? | ? | -19.6% | 11.9µM* | -3.2%
N#CC1=C(N)OC2=C(CC/C2=C\c2ccc(F)cc2)C1c1ccc(F)cc1 (stereo not drawn) | nt | nt | -37.4% | nt | nt | 9.7%
O=C(NC(=S)Nc1ccc(S(=O)(=O)N2CCCCC2)cc1)c1ccc(Cl)cc1 | -8.3% | -24.5% | -23.0% | -13.1% | -14.1% | nt
C=CCN1CCN(C(c2cc(OC)ccc2OC)c2nnnn2CC2CCCO2)CC1 (stereo not drawn) | -20.3% | -14.4%[11.4 µM] | nt | 9.4% | 29.9µM* | 11.2%
COc1ccc(-n2ncc(C(=O)NCc3ccco3)c2C2CCN(C(=O)OC(C)(C)C)CC2)cc1 | 9.9% | -13.9% | 2.0%[57.1 µM] | 29.5% | nt | nt
Cc1ccc(NC(=O)CN2CCN(C)CC2)cc1S(=O)(=O)N1CCOCC1 | -12.7% | -15.8% | -3.2% | 22.7% | -5.5% | 4.6%
NC(=O)c1cc([N+](=O)[O-])c(Cl)cc1NCc1ccccn1 | -20.8% | 56.2µM* | 79.4µM* | 9.9% | -13.9% | -3.3%
CC[n+]1c(/C=C/N(C)c2ccccc2)n(-c2ccccc2)c2ccc(-c3nc4ccccc4s3)cc21 | 4.4% | 35.5µM* | -17.9% | -13.3% | -4.2% | -1.7%
COc1ccccc1-c1coc2cc(OC(=O)/C=C/c3ccccc3)ccc2c1=O | -13.4% | -10.1% | -4.1% | -11.7% | -15.4% | 6.7%
CC(=O)c1cccc(NC(=O)CC2S/C(=N/N=C/c3ccccc3)NC2=O)c1 (stereo not drawn) | -13.4% | 2.6% | -16.7% | 58.3% | -4.4% | nt
Cc1cc(C)cc(C(=O)N(Cc2nc(-c3ccc(Cl)cc3)no2)C(C)C)c1 | -5.3% | 1.7% | 15.8% | 35.4% | nt | nt
CC(c1ccccc1)n1c(-c2ccncc2)n[nH]c1=S (stereo not drawn) | 8.8% | 17.8µM* | 4.5% | 14.8% | -13.1% | nt
CC1=C(/C=C/C(C)=C/C=C/C(C)=C/C=C/C=C(C)/C=C/C=C(C)/C=C/C2=C(C)C(=O)C(O)CC2(C)C)C(C)(C)CC(O)C1=O (stereo not drawn) | -19.2% | nt | nt | nt | nt | nt
COc1ccc(CN2CCNC(=O)C2CC(=O)N(C)CCC2CCOCC2)c(OC)c1 (stereo not drawn) | -5.5% | -3.4% | -10.6%[57.1 µM] | 74.4% | -14.8% | nt
SMILES | VDR inhibitor | JMJD2A Tudor | BAZ2B inh | HP1b binding inh | PLK1 PBD block | L3MBTL1 inh
Cc1cc(OCC(=O)Nc2ccncc2)ccc1Cl | 3.6% | -17.0% | ? | 45.0% | -7.3% | -0.3%
Clc1ccc(OCCCCN2CCc3ccccc3C2)cc1 | -6.8% | 18.2% | 6.3% | 100.2% | -10.4% | 42.6%
COc1ccc(NC(=O)CCn2cccc2)c(OC)c1 | -5.4% | -26.6% | nt | 13.7% | -23.9% | nt
Oc1ccc(N2CCN(CC(O)c3ccccc3)CC2)cc1 (stereo not drawn) | 9.1% | 56.2µM* | -34.6% | ? | -3.0% | nt
CC=CCn1c(SCc2ccccc2)nc2c1c(=O)[nH]c(=O)n2C | nt | nt | nt | nt | 26.7µM* | nt
COc1ccc([C@]23Cc4cc(C#N)ccc4C(O2)c2c(cc(-c4ccccc4)oc2=O)O3)cc1 | nt | nt | -2.9%[22.9 µM] | nt | nt | nt
Cc1nnc(NC(=O)CCSCCC(=O)Nc2nnc(C)s2)s1 | -14.8% | 50.1µM* | 50.1µM* | -16.6% | ? | ?
CC(=O)Nc1ccccc1C(F)(F)F | 15.0% | 15.2% | 0.0% | 46.8% | 5.3% | 1.2%
COc1ccc([N+](=O)[O-])cc1N(CC(O)CN1C(=O)NC(C)(C)C1=O)S(=O)(=O)c1ccccc1 (stereo not drawn) | 0.0% | -6.4% | 0.7% | 19.2% | -3.4% | nt
Cc1cc(C)c2c(=O)cc(C(=O)NCc3ccc(S(N)(=O)=O)cc3)oc2c1 | 4.5% | -7.3% | 29.2% | 62.8% | nt | nt
Cc1[nH]c(C)c(S(=O)(=O)Nc2cccc(Cl)c2C)c1C(=O)N1CCCCC1 | ? | ? | -20.5%[57.1 µM] | -10.0% | 29.9µM* | nt
COc1ccc(-c2nn(CCC(=O)O)cc2/C=C2\SC(N)=NC2=O)cc1OC | 2.7% | ? | 56.2µM* | 25.3% | -6.4% | -4.5%
N=C1/C(=C\c2ccc(SCc3ccccc3)o2)C(=O)N=C2SC=NN12 | ? | -31.0% | -20.3% | 23.7% | -18.0% | nt
CC1=NN(C(N)=S)C(=O)C1N=Nc1cccc2ccccc12 (stereo not drawn) | nt | nt | 39.8µM* | nt | nt | -0.7%
CCCCC[C@@H](/C=C/C1C(=O)C=C[C@H]1C/C=C\CCCC(=O)O)OC(C)=O (stereo partly drawn) | 79.4µM* | -23.2% | nt | 36.8% | ? | nt
